Assay outcomes: PubChem, National Center for Advancing Translational Sciences (NCATS)
Hits are enriched below; roughly 12% of the tested compounds scored in any of these assays.
G9a block – inhibitors of human histone lysine methyltransferase G9a; Q96KQ7; hit rate 8.8% among 350,000; Potency, µM (series often up to 102 µM), without a hit: top-dose activity, negative = inhibition, usual class: inhibitors; G9a H3K9 monomethylation, AlphaScreen, 2 h; AID 504332; further: potency means the concentration at half of the fitted maximal effect; on the % scale 0 is the no-effect control and ±100 the full control effect; nearly all actives have a fitted effect of over 75% in size
Target sequence (Q96KQ7 913-1193 limits assumed): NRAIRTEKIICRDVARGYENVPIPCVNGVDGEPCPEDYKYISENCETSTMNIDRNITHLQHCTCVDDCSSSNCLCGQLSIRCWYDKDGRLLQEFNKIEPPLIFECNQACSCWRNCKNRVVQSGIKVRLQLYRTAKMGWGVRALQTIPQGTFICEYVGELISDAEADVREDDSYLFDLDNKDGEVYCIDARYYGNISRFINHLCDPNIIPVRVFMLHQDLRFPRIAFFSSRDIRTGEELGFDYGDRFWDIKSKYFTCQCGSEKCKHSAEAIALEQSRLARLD
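G9a (20 nM) was preincubated 15 min with compound, then reacted 2 h at room temperature with 500 nM biotin-H3K9 peptide and 20 µM SAM. Monomethyl-H3K9 detected by AlphaScreen using anti-H3K9me1 antibody.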
BAZ2B block – BAZ2B (human) inhibition | Potency, µM (top dose mostly 114 µM), without a hit: top-dose activity change, negative = inhibition, usual class: inhibitors | AlphaScreen BAZ2B-H3K14Ac peptide displacement | AID 504333 | hit rate 4.4% among 360,000 | Q9UIF8; further: potency means the concentration at half of the fitted maximal effect; on the % scale 0 is the no-effect control and ±100 the full control effect; nearly all actives have a fitted effect of over 60% in size
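In this displacement format the biotinylated H3(5-23) peptide acetylated at Lys14 serves as ligand at 50 nM, with BAZ2B at 50 nM in PBS pH 7.4 containing 0.01% Tween-20. Donor and acceptor beads are 10 ug/mL final.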
PI5P4K alpha inh – blocks human PI5P4K alpha kinase activity | hit rate 1.2% among 330,000 | P48426 | PI5P4Kalpha enzyme, ADP-Glo luminescence, 60 min; stronger effect = lower value | max response, %; active means max response of -50% or lower; inconclusive means between -30% and -50%; inactive means -30% or higher; further: value at the top dose of about 77 µM; on the % scale 0 is the no-effect control and ±100 the full control effect
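ADP-Glo luminescence end-point after a 60 min room-temperature kinase reaction. PI5P4Kalpha and substrate in HEPES pH 7.4 buffer with EGTA, 0.1% CHAPS and 5% DMSO; ATP at 5 microM final.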
JMJD2A Tudor – inhibitors of human JMJD2A Tudor domain; O75164; AlphaScreen JMJD2A-Tudor / H3K4me3 peptide binding; Potency, µM (doses to about 114 µM), for the others: at the highest dose activity change, negative = inhibition, actives largely listed as inhibitors; hit rate 4.4% among 390,000; further: potency means the concentration at half of the fitted maximal effect; on the % scale 0 is the no-effect control and ±100 the full control effect; nearly all actives have a fitted effect of over 50% in size
PLK1 PBD inh – PLK1 (human) polo-box domain binding inhibition. P53350. Plk1 PBD binding of FITC phosphopeptide, fluorescence polarization. Potency, µM, for inactives: max response, negative = inhibition, actives largely listed as inhibitors. hit rate 2.8% among 360,000. AID 720504; further: potency means the concentration at half of the fitted maximal effect; series mostly up to about 57 µM; on the % scale 0 is the no-effect control and ±100 the full control effect; nearly all actives have a fitted effect of over 65% in size
HP1b chromo inh – blocks HP1-beta chromodomain binding to methylated histone tails. P83916. hit rate 0.56% among 390,000. AID 540317. AlphaScreen HP1-beta / biotin-H3K9me3 peptide binding. Potency, µM (series often up to 114 µM), inactives show top-dose activity change, negative = inhibition, actives largely listed as inhibitors; further: potency means the concentration at half of the fitted maximal effect; nearly all actives have a fitted effect of over 70% in size
Target sequence (P83916 whole entry, looked up): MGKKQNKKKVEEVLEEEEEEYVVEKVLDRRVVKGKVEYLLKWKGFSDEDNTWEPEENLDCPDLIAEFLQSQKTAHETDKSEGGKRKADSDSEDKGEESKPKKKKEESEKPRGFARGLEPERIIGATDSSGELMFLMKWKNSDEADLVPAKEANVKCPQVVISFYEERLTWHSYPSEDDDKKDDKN
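HP1-beta protein (50 nM final) preincubated 30 min at room temperature with biotinylated H3(1-18)K9me3 peptide (50 nM) in PBS pH 7.4, 0.01% Tween-20, then compound added for 30 min. AlphaScreen streptavidin donor/nickel chelate acceptor beads (10 ug/mL final), 30 min dark, luminescence read.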
An asterisk follows results filed as active; ? = inconclusive; / = not tested or not shown; ! = not confirmed by another sample; [ ] = dose if it differs, or a comment. Unless noted, the call rests on the fitted dose curve; in most records, active means well fitted curve in the direction sought with a large enough effect; inconclusive means small, poorly fitted or top-dose-only effect, or another doubt; inactive means no such curve, though single readings can be large; an effect the other way counts as inactive or inconclusive.

SMILES	G9a block	BAZ2B block	PI5P4K alpha inh	JMJD2A Tudor	PLK1 PBD inh	HP1b chromo inh
COc1cc(NC(=O)N2CCN(c3cc(-c4noc(C)n4)ccc3C)CC2)cc(OC)c1OC	14%[59 µM]	-6%	/	-17%	/	11%[57 µM]
COc1ccc(Nc2nc(-c3ccccc3)c3cc(Br)ccc3n2)cc1	13µM*	?	/	?	/	11%
N#Cc1c(-c2ccccc2)nc(SCc2nc(N)nc(N3CCCCC3)n2)[nH]c1=O	2%[12.7 µM]	-6%	?	?	3µM*	?
CCOc1ccc(C(=O)CCC(=O)NN2CCCCC2)cc1	/	/	-11	/	-1%	/
COc1ccc(N2CCN(CCNS(=O)(=O)c3ccc(C)cc3)CC2)cc1	50µM*	-16%	-1	-32%	-17%	-29%
Cc1ccc(C)c(-n2cc(-c3ccc(Cl)cc3)nc2SCC(=O)NC2CCS(=O)(=O)C2)c1 (stereo not drawn)	45µM*	?	6	?	7%	-16%
CCOc1ccc(NC(=O)CN(C)C(=O)c2cc(-c3ccco3)nc3ccccc23)cc1OCC	/	/	1	-3%	-5%	10%
Cc1ccc(NC(=O)c2cccnc2)cc1S(=O)(=O)N1CCOCC1	50µM*	-6%	1	-16%	-2%	33%
COc1ccc(NC(=O)Cn2c(SCc3ccc(F)cc3)nc3cccnc32)c(OC)c1	?	1%	/	-16%	/	-5%
Clc1ccc(-c2nc3ncccn3c2Nc2ccc3c(c2)OCCO3)cc1	-20%[59 µM]	-36%	/	-3%	-4%	5%
N#Cc1c(NC(=O)CSc2nc3c(c(C(F)(F)F)n2)CCc2ccccc2-3)sc2c1CCCC2	11µM*	9%	/	-14%	?	-9%
NC(=O)c1c(NC(=O)C2CCCO2)sc2c1CCCCC2 (stereo not drawn)	3.5µM*	-30%	?	?	11µM*	?
CN(C)c1ccc(/C=N/n2c(-c3ccccc3Br)n[nH]c2=S)cc1	0.71µM*	?	-15	14µM*	-20%	-19%
CC1=C(c2ccc(C)c(C)c2)S(=O)(=O)N=C1N1CCC(C(=O)NCc2ccc(N(C)C)cc2)CC1	4%[59 µM]	?	/	?	/	-29%
COc1ccc(CN2C[C@@H](CO)O[C@@H](n3cnc4c(N5CCN(CCO)CC5)ncnc43)C2)cc1	/	/	-3	/	-2%	/
COc1ccc(C2C(=O)N(C3CCCCC3)CC(=O)N2Cc2ccco2)cc1 (stereo not drawn)	25µM*	-5%	/	-30%	-10%	9%
CCc1ccc(-n2c(=O)c3c(C)c(C)sc3n(CC(=O)NCc3ccc(C)cc3)c2=O)cc1	36%[59 µM]	33%	/	-3%	/	65%
CC1CCCCN1C(=O)COC(=O)CSc1ccc(C(N)=O)cc1[N+](=O)[O-] (stereo not drawn)	/	/	7	-2%	-11%	45%
C#CCCCCCCC#CCN(C)C	28µM*	?	10	1.8µM*	-12%	?
Cc1cc(-c2cn3ccccc3n2)c(C)n1-c1ccccc1	50µM*	?	-16	56µM*	-14%	?
C=CCN1C(=O)/C(=C\c2cccc(OC(=O)c3ccco3)c2)SC1=S	79µM*	-25%	-2	-28%	1%	-10%
COc1ccc(NC(=O)Cc2noc3ccc(C)cc23)cc1Cl	2%[59 µM]	-18%	/	-10%	/	29%
O=C(NCCc1ccccc1)C1CCN(C(=O)c2ccc(F)cc2)CC1	-11%	8%	-7	3%	0%	30%
COCc1cc(C)nc2sc(C(=O)Nc3ccc(OC(F)(F)F)cc3)c(N)c12	0%[59 µM]	3%	/	2%	/	41%
COc1ccc(-c2nc(CSCC(=O)NC3CCCc4ccccc43)c(C)o2)cc1OC (stereo not drawn)	45µM*	?	1	?	-13%	15%
SMILES	G9a block	BAZ2B block	PI5P4K alpha inh	JMJD2A Tudor	PLK1 PBD inh	HP1b chromo inh
CC1CCN(c2nc3ccc(C(=O)N4CCN(Cc5ccccc5)CC4)cc3s2)CC1	71µM*	-9%	-1	?	-2%	2%
CCOC(=O)c1c(N2C(=O)C3C4C=CC(O4)C3C2=O)sc2c1CCCC2 (stereo not drawn)	1.8µM*	-2%	-26	56µM*	-23%	?
CCN(c1ccc(C)cc1)S(=O)(=O)c1nnc(NC(=O)C2CCCCC2)s1	34%[59 µM]	18%	/	17%	/	111%
COc1ccc(/C=N/NS(=O)(=O)c2ccccc2)cc1OC(=O)c1ccc(C)cc1	/	?	1	?	-10%	-7%
O=C(c1cccnc1)N1CCN(C(=O)c2ccco2)CC1	6%[59 µM]	0%	/	3%	-10%	15%
Cc1c(Cl)cccc1-n1ncc(C(=O)Nc2ccc3c(c2)OCCO3)c1C1CCN(C(=O)OC(C)(C)C)CC1	?	-20%[57.1 µM]	/	-34%	/	0%
O=C1OC(/C(=C\Nc2cc(Cl)ccc2O)[N+](=O)[O-])c2ccccc21 (stereo not drawn)	10µM*	45µM*	-3	?	-19%	?
Cc1cn([C@@H]2C[C@H](N=[N+]=N)[C@H](CO)O2)c(=O)[nH]c1=O	13%[21.5 µM]	/	/	/	/	/
O=c1c(-c2cccs2)nc2cnc(N3CCOCC3)nc2n1Cc1cccs1	2%[0.501 µM]	/	/	/	/	/
O=C(NCCc1ccccc1)C1CCN(Cc2cc3ccccc3n2Cc2cccc(Cl)c2)CC1	10%[59 µM]	-11%	/	-20%	/	-5%
CC1CCCCC1NC(=O)c1cc2ccccc2o1 (stereo not drawn)	?	-38%	-22	-13%[57.1 µM]	30µM*	31%
COC(=O)CCNC(=O)N1CCN(c2nnc(C)c3c(C)n(-c4ccc(Cl)cc4)nc23)CC1	12%[59 µM]	-9%	/	-10%	/	10%
CCOc1cc(-c2c(C)c(C)nc(N)c2C#N)ccc1O	-30%[59 µM]	-12%	9	-15%	-5%	15%
Cc1cc(C)n2ncnc2n1	50µM*	?	2	-3%	-5%	27%
CN1C(=O)CN(CCN2CC(=O)N(C)C(=O)C2)CC1=O	/	/	-4	/	3%	/
O=C(CSCc1cccc(Br)c1)N=Nc1c(O)[nH]c2ccccc12	21%[0.0925 µM]	50µM*	0	-18%[57.1 µM]	-10%	1%
CC(C)(C)c1ccc(CNC(=O)C2CCCN2C(=O)Nc2ccccc2)cc1 (stereo not drawn)	5%	10%	-2	-20%	-6%	-12%
CCOC(=O)C1CCN(C(=O)COC(=O)CSc2ccccc2C)CC1	/	/	0	-8%	-14%	34%
S=P(N1CC1)(N1CC1)N1CC1	7.9µM*!	23%	?	-17%	?	?
CSc1nc2ccc(S(=O)(=O)N3CCOCC3)cc2s1	11%[12.7 µM]	-3%	/	-8%	-6%	25%
